Counter-ions that a name gives are not always drawn.
Key:
Conditions in all cases: 20 µM
[1] = test system: Salmonella enterica typhimurium; assay: growth AUC normalised to DMSO control (fraction of control); higher = less growth inhibition, active = hit call of the paper
Method in brief: (§1)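 For the AUC endpoint, growth curves were integrated by the trapezoidal rule up to the exponential-to-stationary transition and normalised to DMSO controls on the same plate. The curves came from OD578 readings taken hourly for 24 h, in three biological replicates. Pathogens had been passaged anaerobically twice and inoculated at an OD578 of 0.01 into pre-reduced mGAM plates carrying 20 μM compound and 1% DMSO, sealed with breathable membranes. Medium for Haemophilus parainfluenzae also contained hemin and NAD.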

Shigella flexneri = assay: as above
Method in brief: as §1

Vibrio cholerae = assay: as above
Method in brief: as §1

[2] = test system: Yersinia pseudotuberculosis; assay: as above
Method in brief: as §1

P. vulgatus RND KO = assay: growth AUC normalised to DMSO control (median) (fraction of control); higher = less growth inhibition, active = hit call of the paper
Method in brief: (§2)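 Area under the growth curve, calculated by the trapezoidal rule up to entry into stationary phase, was normalised to vehicle wells on the same plate. Strains had been passaged twice overnight without oxygen and then grown in mGAM in 96-well plates from OD578 0.01, each with an approved-drug library compound at 20 μM in 1% DMSO. OD578 was read hourly over 24 h in an anaerobic incubator, and the median of three biological replicates is given.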

P. vulgatus WT = assay: as above
Method in brief: as §2

[3] = test system: S. enterica typhimurium WT; assay: as above
Method in brief: as §2

[4] = test system: S. enterica typhimurium tolC KO; assay: as above
Method in brief: as §2

Measured: growth AUC normalised to DMSO control
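For growth AUC normalised to DMSO control (median) in this document: active when median AUC fell below 0.1.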

c1ccc2[nH]c(-c3cscn3)nc2c1 [Tiabendazole]
inactive: [1] 0.97 | Shigella flexneri 0.954 | Vibrio cholerae 0.956 | [2] 0.975 | P. vulgatus RND KO 0.971 | P. vulgatus WT 0.971 | [3] 1 | [4] 0.995

Clc1ccc(COC(Cn2ccnc2)c2ccc(Cl)cc2Cl)c(Cl)c1 (configuration not stated) [Miconazole]
inactive: [1] 0.997 | Shigella flexneri 1.01 | Vibrio cholerae 0.995 | [2] 1.03 | P. vulgatus RND KO 0.938 | P. vulgatus WT 0.927 | [3] 0.993 | [4] 0.98

CCOC(=O)[N-]c1c[n+](N2CCOCC2)no1 [Molsidomine]
inactive: [1] 1.02 | Shigella flexneri 1.02 | Vibrio cholerae 1.03 | [2] 1.01 | P. vulgatus RND KO 0.999 | P. vulgatus WT 0.991 | [3] 1 | [4] 1.01

CC[C@H]1OC(=O)[C@H](C)[C@@H](O[C@H]2C[C@@](C)(OC)[C@@H](O)[C@H](C)O2)[C@H](C)[C@@H](O[C@@H]2O[C@H](C)C[C@H](N(C)C)[C@H]2O)[C@](C)(O)C[C@@H](C)[C@@H]2N[C@@H](COCCOC)O[C@H]([C@H]2C)[C@]1(C)O [Dirithromycin]
inactive: Shigella flexneri 0.915 | [2] 1 | [3] 0.862
active: [1] 0.879 | Vibrio cholerae 0.154 | P. vulgatus RND KO 0.0107 | P. vulgatus WT 0.0116 | [4] 0.00235

CC(C)(C)NC[C@H](O)c1ccc(O)c(CO)c1 [Levalbuterol hydrochloride]
inactive: [1] 0.95 | Shigella flexneri 1.01 | Vibrio cholerae 1.01 | [2] 0.992 | P. vulgatus RND KO 0.962 | P. vulgatus WT 0.992 | [3] 1.01 | [4] 0.997

Cc1onc(-c2c(Cl)cccc2Cl)c1C(=O)N[C@@H]1C(=O)N2[C@@H]1SC(C)(C)[C@@H]2C(=O)O [Dicloxacillin sodium salt hydrate]
active: P. vulgatus RND KO 0.081 | P. vulgatus WT 0.0487 | [4] 0.00514
inactive: [1] 0.997 | Shigella flexneri 1.01 | Vibrio cholerae 1 | [2] 1.01 | [3] 1.01

Cc1c(N)c(=O)n(-c2ccccc2)n1C [Ampyrone]
inactive: [1] 0.996 | Shigella flexneri 0.998 | Vibrio cholerae 0.965 | [2] 0.986 | P. vulgatus RND KO 1.04 | P. vulgatus WT 1 | [3] 1 | [4] 1

CCc1cc(C(N)=S)ccn1 [Ethionamide]
inactive: [1] 0.991 | Shigella flexneri 0.963 | Vibrio cholerae 0.998 | [2] 0.975 | P. vulgatus RND KO 1 | P. vulgatus WT 0.986 | [3] 0.996 | [4] 0.994

CNC(C)CCC=C(C)C (configuration not stated) [Isometheptene mucate]
inactive: [1] 0.988 | Shigella flexneri 0.995 | Vibrio cholerae 1.01 | [2] 1 | P. vulgatus RND KO 1.01 | P. vulgatus WT 1.02 | [3] 1.01 | [4] 1

OC(CCN1CCCCC1)(c1ccccc1)C1CC2C=CC1C2 (configuration not stated) [Biperiden hydrochloride]
inactive: [1] 0.987 | Shigella flexneri 0.967 | Vibrio cholerae 0.934 | [2] 1 | P. vulgatus RND KO 0.994 | P. vulgatus WT 1.01 | [3] 1.01 | [4] 0.946

CC(C)(O)c1ccccc1CC[C@@H](SCC1(CC(=O)O)CC1)c1cccc(/C=C/c2ccc3ccc(Cl)cc3n2)c1 [Montelukast]
inactive: [1] 1.02 | Shigella flexneri 1.04 | Vibrio cholerae 1.05 | [2] 1.01 | P. vulgatus RND KO 0.911 | P. vulgatus WT 0.875 | [3] 1 | [4] 1

CC1=C(/C=C/C(C)=C/C=C/C(C)=C\C(=O)O)C(C)(C)CCC1 [Isotretinoin]
inactive: [1] 0.994 | Shigella flexneri 0.992 | Vibrio cholerae 1 | [2] 1 | P. vulgatus RND KO 1.01 | P. vulgatus WT 0.989 | [3] 0.999 | [4] 1

O=C(O)CCCC[C@@H]1SC[C@@H]2NC(=O)N[C@@H]21 [Biotin]
inactive: [1] 0.992 | Shigella flexneri 0.975 | Vibrio cholerae 1 | [2] 0.946 | P. vulgatus RND KO 1.01 | P. vulgatus WT 1.03 | [3] 1 | [4] 1

Cn1cnc2c1c(=O)[nH]c(=O)n2C [Theobromine]
inactive: [1] 1.03 | Shigella flexneri 1.08 | Vibrio cholerae 1.04 | [2] 1.03 | P. vulgatus RND KO 1.02 | P. vulgatus WT 1.03 | [3] 1.01 | [4] 1.01

CC(COc1ccccc1)NC(C)C(O)c1ccc(O)cc1 (configuration not stated) [Isoxsuprine hydrochloride]
inactive: [1] 0.979 | Shigella flexneri 0.989 | Vibrio cholerae 1 | [2] 0.989 | P. vulgatus RND KO 1.02 | P. vulgatus WT 1.01 | [3] 0.998 | [4] 1

CN1[C@@H]2CC[C@H]1C[C@@H](OC(c1ccccc1)c1ccccc1)C2 [Benztropine mesylate]
inactive: [1] 1 | Shigella flexneri 1.01 | Vibrio cholerae 1 | [2] 1.01 | P. vulgatus RND KO 0.944 | P. vulgatus WT 0.904 | [3] 0.998 | [4] 0.195

C/C(=C(\CCOP(=O)(O)O)SC(=O)c1ccccc1)N(C=O)Cc1cnc(C)nc1N [Benfotiamine]
inactive: [1] 0.997 | Shigella flexneri 0.982 | Vibrio cholerae 0.996 | [2] 0.988 | P. vulgatus RND KO 1.02 | P. vulgatus WT 1.03 | [3] 1.01 | [4] 0.999

N[C@@H]1CONC1=O [D-cycloserine]
inactive: [1] 1.03 | Shigella flexneri 1.01 | Vibrio cholerae 1.02 | [2] 1.01 | P. vulgatus RND KO 0.972 | P. vulgatus WT 0.962 | [3] 0.994 | [4] 1

Cc1ccc(C(=O)c2ccc(CC(=O)O)n2C)cc1 [Tolmetin sodium salt dihydrate]
inactive: [1] 0.984 | Shigella flexneri 1.04 | Vibrio cholerae 1.05 | [2] 1.01 | P. vulgatus RND KO 0.983 | P. vulgatus WT 0.985 | [3] 0.999 | [4] 1

CC(C)(C)NC(=O)[C@H]1CC[C@H]2[C@@H]3CC[C@H]4NC(=O)C=C[C@]4(C)[C@H]3CC[C@]12C [Finasteride]
inactive: [1] 1.02 | Shigella flexneri 1.02 | Vibrio cholerae 1.03 | [2] 1.01 | P. vulgatus RND KO 1.02 | P. vulgatus WT 1.04 | [3] 1.01 | [4] 0.895

NS(=O)(=O)c1cc(C2(O)NC(=O)c3ccccc32)ccc1Cl (configuration not stated) [Chlorthalidone]
inactive: [1] 1 | Shigella flexneri 0.989 | Vibrio cholerae 0.995 | [2] 0.994 | P. vulgatus RND KO 1 | P. vulgatus WT 0.986 | [3] 1 | [4] 0.998

C[C@@H]1[C@H](O)[C@@H](C)/C=C/C=C/C=C/C=C/C=C/C=C/C=C/[C@H](O[C@@H]2O[C@H](C)[C@@H](O)[C@H](N)[C@@H]2O)C[C@@H]2O[C@](O)(C[C@@H](O)C[C@@H](O)[C@H](O)CC[C@@H](O)C[C@@H](O)CC(=O)O[C@H]1C)C[C@H](O)[C@H]2C(=O)O [Amphotericin B]
inactive: [1] 1.02 | Shigella flexneri 1.1 | Vibrio cholerae 1.05 | [2] 1.02 | P. vulgatus RND KO 1.04 | P. vulgatus WT 1.1 | [3] 1.01 | [4] 0.988

CS(=O)(=O)c1ccc([C@@H](O)[C@@H](CO)NC(=O)C(Cl)Cl)cc1 [Thiamphenicol]
inactive: [3] 0.509 | [4] 0.281
active: [1] 0.408 | Shigella flexneri 0.0249 | Vibrio cholerae 0.037 | [2] 0.866 | P. vulgatus RND KO 0.0183 | P. vulgatus WT 0.0102

CC(=O)Oc1cc(C(F)(F)F)ccc1C(=O)O [Triflusal]
inactive: [1] 0.964 | Shigella flexneri 0.949 | Vibrio cholerae 0.959 | [2] 0.954 | P. vulgatus RND KO 0.979 | P. vulgatus WT 1 | [3] 0.995 | [4] 0.955

Nc1nc(Cl)nc2c1ncn2[C@H]1C[C@H](O)[C@@H](CO)O1 [Cladribine]
inactive: [1] 0.985 | Shigella flexneri 0.949 | Vibrio cholerae 0.982 | [2] 1 | P. vulgatus RND KO 1.01 | P. vulgatus WT 1.02 | [3] 0.915 | [4] 0.911

N/C(=N\C(=O)c1nc(Cl)c(N)nc1N)NCc1ccccc1 [Benzamil hydrochloride]
inactive: [1] 0.972 | Shigella flexneri 0.986 | Vibrio cholerae 0.99 | [2] 0.998 | P. vulgatus RND KO 0.996 | P. vulgatus WT 0.991 | [3] 0.998 | [4] 0.984

CCN(Cc1ccncc1)C(=O)C(CO)c1ccccc1 (configuration not stated) [Tropicamide]
inactive: [1] 1.01 | Shigella flexneri 0.987 | Vibrio cholerae 0.995 | [2] 1 | P. vulgatus RND KO 0.996 | P. vulgatus WT 0.995 | [3] 1.01 | [4] 1

CCN(CC)Cc1cc(Nc2ccnc3cc(Cl)ccc23)ccc1O [Amodiaquine dihydrochloride dihydrate]
inactive: [1] 0.974 | Shigella flexneri 1.02 | Vibrio cholerae 1 | [2] 0.966 | P. vulgatus RND KO 1 | P. vulgatus WT 0.961 | [3] 0.982 | [4] 1

CC[N+](C)(CC)CCOC(=O)C1c2ccccc2Oc2ccccc21 [Methantheline bromide]
inactive: [1] 1 | Shigella flexneri 1.01 | Vibrio cholerae 0.973 | [2] 1 | P. vulgatus RND KO 0.972 | P. vulgatus WT 0.981 | [3] 1 | [4] 0.995

Reference: the supplement of paper PMC12350171
